Most compounds without a hit are left out; they make up all but 3.6% or so of the library.
LGR2 inh – Drosophila LGR2 receptor signaling inhibition. HEK293 LGR2, CRE-luciferase, bursicon-stimulated, 4 h. inhibition, % at 9.99 µM. hit rate 0.35% among 380,000. AID 720647;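 active means drop in luminescence signal, shown as inhibition above about 50% in the replicate tests, limit read from the data, passing the limit was not always enough; inconclusive means probably only some replicates passing the limit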;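 further: agonist challenge used bursicon conditioned medium at about half maximal strength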
HSF1 inh – HSF1 inhibition; NIH3T3-HGL HSE-luciferase, MG132-induced, luminescence 8 h; stronger effect = lower value; activity change, negative = inhibition, % at 7.5 µM (by protocol); hit rate 0.77% among 300,000; AID 2098;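 active means more than half of replicate wells show activity change below -50%, luminescence cut by over half; inconclusive means some wells, but at most half, below -50%; inactive means no replicate well below -50%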;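 further: luciferase reports HSF-1 transcriptional activity via heat shock element; 0% = median of DMSO wells and -100% = zero luminescence signal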
EBV LMP1 NFkB – Epstein-Barr LMP1 NF-kappaB reporter inhibition; LMP1-induced NF-kappaB luciferase reporter cells, luminescence; hit rate 0.69% among 350,000; inhibition, % at 12.5 µM; AID 504558; in the data active means inhibition above about 41%; inconclusive means no clear call, values can overlap the other calls;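 further: 0% = neutral control wells and 100% = reference inhibitor control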
TROY NFkB inh – inhibitors of TROY-dependent NF-kB signaling; Q293 LMP1-TROYcd NF-kB luciferase reporter, 4 h; inhibition, % at 10 µM; hit rate 0.98% among 360,000;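 active means compounds whose plate-normalised and pattern-corrected inhibition of the luciferase reporter signal at the single screening dose is 50% or more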
TWEAK Fn14 block – inhibitors of TWEAK-Fn14 interaction signaling | hit rate 2% among 360,000 | inhibition, % at 10 µM | TWEAK-stimulated Fn14 reporter cells, luciferase luminescence, 8 h; in the data active means inhibition above about 50%
HSF-1 act – increases HSF-1 driven luciferase reporter signal. NIH3T3-HGL HSF-1 luciferase reporter, MG132, 8 h; 100% = twice DMSO control signal. activation, % at 9 µM. hit rate 1.7% among 300,000;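 active means mean replicate activation of at least 50% with a set share of replicates each reaching 50%; inconclusive means only one of those two conditions met; inactive means mean below 50% and too few replicates reaching it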;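 further: 0% = median of the neutral control wells and 100% = twice that signal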
* hit, by the source's call; ? = inconclusive; / = not tested or not shown.

SMILES	LGR2 inh	HSF1 inh	EBV LMP1 NFkB	TROY NFkB inh	TWEAK Fn14 block	HSF-1 act
CN(c1ccccc1)c1nc(N)c(C#N)c(CC#N)c1C#N	-6	47	2	-10	8	69*
CCC(=O)Nc1ccc2c(c1)OC[C@H](C)N(CCc1ccccc1)C[C@H](C)[C@@H](OC)CN(C)C2=O	9	/	/	/	/	/
CNc1ncnc(Sc2ccc(Cl)cc2)c1[N+](=O)[O-]	16	20	/	-4	86*	36
CCC(=O)Nc1cccc(C(=O)/C=C/c2ccccc2)c1	/	17	-8	8	65*	23
O=C(/C=C\Nc1ccccc1Br)c1ccc2c(c1)OCO2	79*	-29	13	47	61*	-43
CCCNC(=O)C[C@H]1C[C@@H]2c3cc(NS(=O)(=O)c4ccc(F)cc4)ccc3O[C@@H]2[C@@H](CO)O1	5	/	/	/	/	/
Cc1noc(C)c1NC(=O)N(C)C[C@H]1OCCCC[C@H](C)Oc2ccc(N(C)C)cc2C(=O)N([C@H](C)CO)C[C@H]1C	5	/	/	/	/	/
C[C@@H]1CN([C@@H](C)CO)C(=O)c2cc(C#Cc3cccnc3)cnc2O[C@@H]1CN(C)C	18	/	/	/	/	/
CCc1ccc(/C=C2\SC(=S)N(CCCC(=O)NC3=NCCS3)C2=O)cc1	1	/	46*	77*	92*	/
O=C(Oc1c(Cl)cc(Cl)c2cccnc12)c1cccs1	/	-11	8	15	109*	3
COc1cccc2c1C(=O)c1c(O)c3c(c(O)c1C2=O)CC(O)(C(=O)CO)CC3OC1CC(N(C)C)C(O)C(C)O1 (configuration not stated)	/	/	87*	57*	97*	/
O=S(=O)(c1ccc(-n2cnnn2)cc1)N1CCNCC1	3	43	-2	-3	7	83*
COc1cccc(CN2CC3(CN(C(=O)Nc4c(C)noc4C)C3)c3c([nH]c4cc(OC)ccc34)[C@@H]2CO)c1	4	/	/	/	/	/
Cc1c2cc(O)c(=O)cc-2oc2cc(O)c(O)cc12	21	-4	2	-4	86*	-15
O=C(/C=C/c1ccc(Cl)cc1)NC(=S)Nc1ccc(CN2CCOCC2)cc1	-5	53	7	9	4	86*
Cc1ccc(N=C2NC(=O)/C(=C/c3cccn3C)S2)cc1	-56	16	-22	-55	11	18
O=C(CN1C(=O)c2ccccc2S1(=O)=O)Nc1ccccc1	-5	-65*	5	-40	8	-74
COc1ccccc1N1CCN(C(=S)Nc2cccc(C)c2)CC1	-16	?	12	61*	63*	-48
C[C@H](CO)N1C[C@H](C)[C@@H](CN(C)C(=O)Nc2cccc3ccccc23)Oc2c(NS(=O)(=O)c3ccc(Cl)cc3)cccc2C1=O	-1	/	/	/	/	/
COc1ccc(-c2nc(-c3ccccc3)c(-c3cccs3)[nH]2)cc1OC	/	16	4	1	37	51*
CC=Cc1ccc2n(c1=O)C[C@H]1[C@H](CO)[C@@H](C(=O)NCCc3cn(C)cn3)[C@@H]2N1C(=O)C1CCCC1 (mixture of isomers)	3	/	/	/	/	/
CC(=O)c1ccccc1OCC(=O)Nc1cccc(S(=O)(=O)N2CCCC2)c1	1	/	46*	-4	1	/
N#Cc1cc(Cl)c(NCC2CCCO2)cc1C#N (configuration not stated)	8	49	2	12	-1	89*
COc1cc(COCC(O)CN2CCN(CCN3C(=O)c4cccc5cccc(c45)C3=O)CC2)cc(OC)c1OC (configuration not stated)	-8	88	1	-7	-35	115*
CCOC(=O)[C@H]1[C@H]2COc3cc(OC)ccc3[C@@H]2N2C(=O)CN(C)C(=O)[C@@]12C	5	/	-2	14	1	/
SMILES	LGR2 inh	HSF1 inh	EBV LMP1 NFkB	TROY NFkB inh	TWEAK Fn14 block	HSF-1 act
O=C(Nc1ccc(NC(=O)C2CC2)nc1)c1cnccn1	3	-1	0	-27	-1	12
O=C(C[C@H]1C=C[C@@H](NC(=O)C2CC2)[C@H](CO)O1)NCc1ccccc1Cl	-6	/	/	/	/	/
c1ccc(-c2nc3c(ccc4ccccc43)[nH]2)nc1	/	33	-29	-59	-11	58*
Cc1noc(C)c1NC(=O)Nc1cccc2c1O[C@@H](CN(C)C(=O)NC(C)C)[C@H](C)CN([C@@H](C)CO)C2=O	1	/	/	/	/	/
COCC(=O)N1CC[C@@H]2[C@@H](CO)Nc3ccc(-c4ccc(C#N)cc4)cc3[C@@H]21	2	/	/	/	/	/
COc1ccc(S(=O)(=O)N2CC[C@@H]3[C@@H](CO)Nc4ccc(C#Cc5ccccc5OC)cc4[C@@H]32)cc1	7	/	/	/	/	/
O=C1NCCN1CCNS(=O)(=O)c1ccc(F)cc1	4	-2	-6	65*	53*	0
O=C(OCCNc1nc(-c2ccccc2)nc2ccccc12)c1cccnc1	2	10	3	-1	12	29
C(=N\Nc1ccccn1)/c1c[nH]c2ccccc12	-70	177	-26	-49	-7	251*
C[C@@H]1CN([C@H](C)CO)C(=O)Cc2cc(N(C)C)ccc2O[C@@H]1CN(C)C(=O)Nc1cccc2ccccc12	-10	/	/	/	/	/
O=C(Nc1ccc2oc(-c3ccncc3)nc2c1)c1ccc2c(c1)OCCO2	1	1	4	-16	-22	1
COc1ccc(NC(=O)Nc2ccc3c(c2)CC(=O)N([C@@H](C)CO)C[C@H](C)[C@@H](CN(C)Cc2ccncc2)O3)cc1	-2	/	/	/	/	/
O=C(OCc1ccccc1)N(CCCCN(CCCNCc1ccccc1)C(=O)OCc1ccccc1)CCCNCc1ccccc1	3	/	-47	34	102*	/
CO[C@@H]1CN(C)C(=O)c2cc(NC(=O)C3CCOCC3)ccc2OC[C@H](C)N(Cc2nccs2)C[C@@H]1C	1	/	/	/	/	/
O=c1cc(C(Cl)(Cl)Cl)oc2c1ccc1ccccc12	/	28	29	49	56*	48
C[C@@H]1CN([C@H](C)CO)C(=O)c2cc(NC(=O)Cc3cn(C)c4ccccc34)ccc2O[C@H]1CN(C)C(=O)Nc1ccc(F)cc1	3	/	/	/	/	/
NC(=O)c1ccccc1N/C=C/C(=O)c1ccc(Cl)cc1	/	33	-6	-65	40	45
CCN(c1ccc(OC)cc1)c1ncnc2nc[nH]c12	16	-64*	26	38	59*	-72
CCC(/C=C1\Sc2ccc(OC)cc2N1CCO)=C\c1sc2ccc(OC)cc2[n+]1CCO	-18	/	46*	12	19	/
COc1ccc(NC(=O)N(C)C[C@@H]2Oc3ncc(-c4ccc(C#N)cc4)cc3C(=O)N([C@H](C)CO)C[C@H]2C)cc1	-5	/	/	/	/	/
COCC(=O)N1C[C@H]2[C@@H](c3ccccc31)[C@H](CO)N2C(=O)C1CCCCC1	-18	/	/	/	/	/
CNC(=O)c1nnsc1S(=O)(=O)c1ccc(Cl)cc1	103*	102	68*	69*	59*	158*
